Experimental data: PubChem BioAssay (Tox21)
Inconclusive results are not listed. Activity calls are given as the source filed them. Unless noted, the call rests on the fitted dose curve; in most records, active means well fitted curve in the direction sought with a large enough effect in the repeat runs; inconclusive means weak or mixed curves; inactive means no such curve, though single readings can be large; an effect the other way counts as inactive or inconclusive.

Tests used:
[1] = qHTS assay to identify aromatase inhibitors - cell viability counter screen (AID 743084);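 further: cells stimulated with testosterone during compound exposure; nearly all actives have a fitted effect of over 55% in size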
[2] = target: Aryl hydrocarbon receptor (Homo sapiens) (UniProt P35869); experiment: qHTS assay to identify small molecule that activate the aryl hydrocarbon receptor (AhR) signaling pathway (AID 743085);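 further: HG2L7.5c1 human HepG2 liver cells with stably integrated DRE-driven firefly reporter; series mostly up to about 70 µM; nearly all actives have a fitted effect of over 15% in size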
Aryl hydrocarbon receptor (Homo sapiens), sequence (P35869 whole entry, looked up): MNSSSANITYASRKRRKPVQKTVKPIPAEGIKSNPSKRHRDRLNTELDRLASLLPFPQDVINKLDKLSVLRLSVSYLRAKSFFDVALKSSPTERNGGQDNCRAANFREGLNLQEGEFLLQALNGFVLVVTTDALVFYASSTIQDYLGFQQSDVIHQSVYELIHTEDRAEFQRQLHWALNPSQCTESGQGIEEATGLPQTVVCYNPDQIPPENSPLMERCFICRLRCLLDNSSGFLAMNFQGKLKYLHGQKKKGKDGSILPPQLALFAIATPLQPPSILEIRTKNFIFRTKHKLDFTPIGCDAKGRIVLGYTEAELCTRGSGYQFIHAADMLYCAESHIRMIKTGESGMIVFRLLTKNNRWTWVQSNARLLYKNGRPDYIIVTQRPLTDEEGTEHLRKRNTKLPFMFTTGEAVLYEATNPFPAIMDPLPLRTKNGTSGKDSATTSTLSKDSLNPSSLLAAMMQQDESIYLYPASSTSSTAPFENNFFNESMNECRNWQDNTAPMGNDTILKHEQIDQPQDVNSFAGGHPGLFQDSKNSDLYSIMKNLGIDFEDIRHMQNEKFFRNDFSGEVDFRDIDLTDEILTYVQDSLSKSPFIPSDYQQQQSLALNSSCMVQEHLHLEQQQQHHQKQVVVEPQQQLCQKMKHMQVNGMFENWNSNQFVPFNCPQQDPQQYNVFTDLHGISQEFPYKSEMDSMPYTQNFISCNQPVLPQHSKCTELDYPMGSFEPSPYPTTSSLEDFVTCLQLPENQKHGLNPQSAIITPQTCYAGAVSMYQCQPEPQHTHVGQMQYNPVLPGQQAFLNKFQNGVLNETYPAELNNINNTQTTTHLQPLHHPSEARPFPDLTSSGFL
Summary of the method: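 Luminescence read-out: ONE-Glo reagent, 30 min at room temperature, in HG2L7.5c1 HepG2 reporter cells treated 24 h at 37C. Viability was measured beforehand by CellTiter-Fluor fluorescence after 30 min at 37C.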

[3] = qHTS assay to identify small molecule that activate the aryl hydrocarbon receptor (AhR) signaling pathway - cell viability counter screen (AID 743086);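 further: HepG2 liver cells carrying the AhR DRE luciferase reporter; series mostly up to about 70 µM; nearly all actives have a fitted effect of over 45% in size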
Summary of the method: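 HepG2-AhR-luc (HG2L7.5c1) cells, 4000/well, treated 24 h at 37 C with compound; viability measured as CellTiter-Fluor fluorescence after 30 min in the same wells as the luciferase read.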

[4] = target: Peroxisome proliferator-activated receptor gamma (Homo sapiens) (UniProt P37231); experiment: qHTS assay to identify small molecule agonists of the peroxisome proliferator-activated receptor gamma (PPARg) signaling pathway (AID 743094; active means well fitted activation curve with a large enough effect in the signal ratio in the repeat runs, not every such curve was filed as active; the % refers to the signal ratio)
Peroxisome proliferator-activated receptor gamma (Homo sapiens), sequence (P37231 whole entry, looked up): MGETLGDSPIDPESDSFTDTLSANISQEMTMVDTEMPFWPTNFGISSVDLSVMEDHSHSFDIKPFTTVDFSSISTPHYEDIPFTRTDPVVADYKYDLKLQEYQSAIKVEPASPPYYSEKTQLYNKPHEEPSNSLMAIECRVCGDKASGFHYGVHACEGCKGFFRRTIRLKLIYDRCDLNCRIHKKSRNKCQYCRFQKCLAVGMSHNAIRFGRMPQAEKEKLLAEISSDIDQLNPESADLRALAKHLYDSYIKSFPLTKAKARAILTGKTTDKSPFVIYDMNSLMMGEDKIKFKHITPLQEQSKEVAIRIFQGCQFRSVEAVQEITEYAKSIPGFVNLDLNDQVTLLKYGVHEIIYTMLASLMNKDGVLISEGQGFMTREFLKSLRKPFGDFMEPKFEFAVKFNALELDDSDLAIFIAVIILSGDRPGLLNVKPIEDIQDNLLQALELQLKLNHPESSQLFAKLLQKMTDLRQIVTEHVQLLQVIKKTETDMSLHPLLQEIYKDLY
Summary of the method: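 Compounds dissolved in DMSO were added to PPARg UAS-bla HEK293H cells for 17 h at 37C, and reporter expression was quantified by fluorescence intensity after 1 h with LiveBLAzer B/G FRET substrate.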

[5] = target: Peroxisome proliferator-activated receptor gamma (Homo sapiens) (UniProt P37231); experiment: qHTS assay to identify small molecule antagonists of the peroxisome proliferator-activated receptor gamma (PPARg) signaling pathway (AID 743191; calls by dose curve; further: series mostly up to about 63 µM; nearly all actives have a fitted effect of over 30% in size)
Summary of the method: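 GeneBLAzer PPARg UAS-bla HEK293H cells, 5 h post-plating, exposed to compounds 17 h at 37C. LiveBLAzer B/G FRET substrate added for 1 h at room temperature; beta-lactamase reporter read by fluorescence intensity.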

[6] = qHTS assay to identify small molecule antagonists of the peroxisome proliferator-activated receptor gamma (PPARg) signaling pathway - cell viability counter screen (AID 743194); conditions: Potency: co-treated with 50 nM rosiglitazone; further: nearly all actives have a fitted effect of over 55% in size
Summary of the method: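 Cytotoxicity counter screen in PPARg-bla HEK293H cells, same wells as reporter assay. Compounds plus 50 nM rosiglitazone (final) for 17 h at 37 C, then viability read by CellTiter-Glo luminescence.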

[7] = qHTS assay for small molecule agonists of the antioxidant response element (ARE) signaling pathway (AID 743202; active means well fitted activation curve with a large enough effect in the signal ratio in the repeat runs, not every such curve was filed as active; the % refers to the signal ratio)
Summary of the method: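 Agonist mode reporter screen: HepG2 cells with ARE-controlled beta-lactamase are incubated with test compounds for 16 h at 37 C, and beta-lactamase activity is measured as fluorescence of cleaved B/G FRET substrate.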

[8] = qHTS assay for small molecule agonists of the antioxidant response element (ARE) signaling pathway - cell viability counter screen (AID 743203; calls by dose curve; further: nearly all actives have a fitted effect of over 55% in size)
Summary of the method: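 Following 16 hrs of compound treatment at 37C, HepG2 cells with an ARE-controlled beta-lactamase gene were lysed with CellTiter-Glo. Luminescence was read after 30 min at room temperature.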

[9] = qHTS assay for small molecule activators of the heat shock response signaling pathway - cell viability counter screen (AID 743209); further: nearly all actives have a fitted effect of over 50% in size
Summary of the method: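 Readout: CellTiter-Glo luminescence, 30 min at room temperature. System: HSE-bla HeLa cells, 1500/well, plated overnight. Treatment: compounds in DMSO, 5 h at 37 C.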

[10] = qHTS assay to identify small molecule agonists of the peroxisome proliferator-activated receptor delta (PPARd) signaling pathway - cell viability counter screen (AID 743211); further: nearly all actives have a fitted effect of over 55% in size
Summary of the method: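 Read-out: CellTiter-Glo luminescence, 30 min RT, measured in the same wells as the beta-lactamase reporter. Cells: GeneBLAzer PPAR delta UAS-bla HEK293H, 3000 cells/well, compound exposure 17 h at 37C.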

[11] = target: Peroxisome proliferator-activated receptor delta (Homo sapiens) (UniProt Q03181); experiment: qHTS assay to identify small molecule agonists of the peroxisome proliferator-activated receptor delta (PPARd) signaling pathway (AID 743212; calls by dose curve)
Peroxisome proliferator-activated receptor delta (Homo sapiens), sequence (Q03181 whole entry, looked up): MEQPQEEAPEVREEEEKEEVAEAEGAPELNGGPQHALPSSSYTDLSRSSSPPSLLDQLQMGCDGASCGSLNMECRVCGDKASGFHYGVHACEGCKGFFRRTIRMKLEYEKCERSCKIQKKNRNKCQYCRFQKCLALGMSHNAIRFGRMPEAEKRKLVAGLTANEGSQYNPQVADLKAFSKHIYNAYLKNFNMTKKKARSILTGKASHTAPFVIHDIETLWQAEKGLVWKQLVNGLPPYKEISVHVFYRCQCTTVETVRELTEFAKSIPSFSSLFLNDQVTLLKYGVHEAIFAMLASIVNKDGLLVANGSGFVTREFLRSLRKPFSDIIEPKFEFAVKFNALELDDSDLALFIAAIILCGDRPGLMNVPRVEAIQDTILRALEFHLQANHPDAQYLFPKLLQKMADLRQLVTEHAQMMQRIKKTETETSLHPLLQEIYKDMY
Summary of the method: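 Quantitative high-throughput agonist screen in a HEK293H beta-lactamase reporter line under UAS control. Compounds in DMSO, at 37 C. Fluorescence read after 2 h with FRET substrate at room temperature.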

[12] = qHTS assay to identify small molecule antagonists of the peroxisome proliferator-activated receptor delta (PPARd) signaling pathway - cell viability counter screen (AID 743213); further: nearly all actives have a fitted effect of over 50% in size
Summary of the method: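 PPARd-bla HEK293H cells (3000/well) got compound plus 300 nM L165041 agonist for 17 h at 37 C. Viability in the same wells came from CellTiter-Glo luminescence after 30 min at room temperature.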

[13] = target: Peroxisome proliferator-activated receptor delta (Homo sapiens) (UniProt Q03181); experiment: qHTS assay to identify small molecule antagonists of the peroxisome proliferator-activated receptor delta (PPARd) signaling pathway (AID 743215; active means well fitted inhibition curve with a large enough effect in the signal ratio in the repeat runs, not every such curve was filed as active; the % refers to the signal ratio;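 further: cells stimulated with agonist L165041 at 300 nM final during compound exposure; series mostly up to about 62 µM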)
Summary of the method: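 HEK293H UAS-bla, PPARd; agonist L165041 300 nM final with cpd in DMSO; 37 C 17 h; FRET substrate, RT 2 h; fluorescence intensity.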

[14] = target: Bile acid receptor (Homo sapiens) (UniProt Q96RI1); experiment: qHTS assay to identify small molecule antagonists of the farnesoid-X-receptor (FXR) signaling pathway (AID 743217; active means well fitted inhibition curve with a large enough effect in the signal ratio in the repeat runs, not every such curve was filed as active; the % refers to the signal ratio)
Bile acid receptor (Homo sapiens), sequence (Q96RI1 whole entry, looked up): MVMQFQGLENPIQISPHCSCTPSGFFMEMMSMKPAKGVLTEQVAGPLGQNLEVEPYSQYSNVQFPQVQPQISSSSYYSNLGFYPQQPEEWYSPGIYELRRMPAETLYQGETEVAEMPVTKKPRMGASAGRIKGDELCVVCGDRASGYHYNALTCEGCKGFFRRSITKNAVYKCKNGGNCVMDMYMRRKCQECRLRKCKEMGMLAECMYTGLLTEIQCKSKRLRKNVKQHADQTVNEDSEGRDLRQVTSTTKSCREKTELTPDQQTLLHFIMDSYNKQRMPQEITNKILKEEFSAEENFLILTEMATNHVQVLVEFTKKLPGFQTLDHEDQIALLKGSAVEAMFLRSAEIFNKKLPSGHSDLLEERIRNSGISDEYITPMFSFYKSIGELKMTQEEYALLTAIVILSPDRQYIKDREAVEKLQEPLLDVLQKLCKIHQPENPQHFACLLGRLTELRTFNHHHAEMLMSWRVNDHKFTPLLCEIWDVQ
Summary of the method: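 GeneBLAzer FXR-UAS-bla HEK 293T, CDCA-stimulated (50 uM final). Compound treatment 16 h, 37 °C. Detection: beta-lactamase cleavage of B/G FRET substrate, fluorescence.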

[15] = qHTS assay to identify small molecule agonists of the farnesoid-X-receptor (FXR) signaling pathway - cell viability counter screen (AID 743218); further: nearly all actives have a fitted effect of over 45% in size
Summary of the method: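 Parallel cytotoxicity test: compound-treated (16 h, 37 C) HEK 293T FXR-bla reporter cells were lysed with CellTiter-Glo and luminescence recorded.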

[16] = target: Bile acid receptor (Homo sapiens) (UniProt Q96RI1); experiment: qHTS assay to identify small molecule agonists of the farnesoid-X-receptor (FXR) signaling pathway (AID 743220; active means well fitted activation curve with a large enough effect in the signal ratio in the repeat runs, not every such curve was filed as active; the % refers to the signal ratio)
Summary of the method: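 Beta-lactamase reporter under UAS control in GeneBLAzer FXR HEK 293T cells (5000/well) measured with LiveBLAzer FRET substrate after 2 h at room temperature. Compound exposure lasted 16 h at 37C.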

[17] = qHTS assay to identify small molecule antagonists of the farnesoid-X-receptor (FXR) signaling pathway - cell viability counter screen (AID 743221; active means well fitted cell-killing curve with a large enough effect in the repeat runs, not every such curve was filed as active; further: nearly all actives have a fitted effect of over 50% in size)
Summary of the method: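 HEK 293T FXR-bla cells, 5 h pre-incubation; compound + CDCA 50 uM final, 16 h, 37 C; beta-lactamase FRET read first, then CellTiter-Glo luminescence, 30 min RT.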

[18] = target: Vitamin D3 receptor (Homo sapiens) (UniProt P11473); experiment: qHTS assay to identify small molecule agonists of the vitamin D receptor (VDR) signaling pathway (AID 743222; calls by dose curve)
Vitamin D3 receptor (Homo sapiens), sequence (P11473 whole entry, looked up): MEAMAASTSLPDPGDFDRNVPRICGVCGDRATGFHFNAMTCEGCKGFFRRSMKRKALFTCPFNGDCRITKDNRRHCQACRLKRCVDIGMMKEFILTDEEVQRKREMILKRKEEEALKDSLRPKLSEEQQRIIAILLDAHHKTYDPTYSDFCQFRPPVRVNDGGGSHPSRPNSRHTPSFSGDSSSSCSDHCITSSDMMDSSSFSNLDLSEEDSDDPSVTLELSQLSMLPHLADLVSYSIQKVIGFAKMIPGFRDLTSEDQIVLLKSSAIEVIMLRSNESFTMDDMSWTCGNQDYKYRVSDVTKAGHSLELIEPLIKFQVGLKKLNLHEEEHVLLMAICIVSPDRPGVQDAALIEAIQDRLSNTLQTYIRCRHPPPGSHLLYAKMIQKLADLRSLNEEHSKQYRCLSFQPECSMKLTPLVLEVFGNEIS
Summary of the method: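 In VDR-bla cells, compound-induced beta-lactamase expression is quantified by FRET substrate fluorescence. Treatment lasts 16 h at 37C; substrate develops 2 h at room temperature.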

[19] = qHTS assay for small molecule activators of the heat shock response signaling pathway (AID 743210; active means well fitted activation curve with a large enough effect in the signal ratio in the repeat runs, with a control signal flat, not every such curve was filed as active; the % refers to the signal ratio;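 further: HeLa cells with beta-lactamase reporter driven by heat shock elements; series mostly up to about 63 µM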)
Summary of the method: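 Quantitative high-throughput format using an engineered HeLa line in which heat shock response elements drive beta-lactamase; after 5 h with compound, cells received a B/G FRET substrate and fluorescence was read.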

[20] = target: Vitamin D3 receptor (Homo sapiens) (UniProt P11473); experiment: qHTS assay to identify small molecule antagonists of the vitamin D receptor (VDR) signaling pathway (AID 743223; active means well fitted inhibition curve with a large enough effect in the signal ratio in the repeat runs, not every such curve was filed as active; the % refers to the signal ratio)
Summary of the method: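 Beta-lactamase reporter read-out: FRET substrate fluorescence after 2 h at room temperature, following 16 h exposure of VDR-bla cells to test compound plus 3 nM (final) 1alpha,25-dihydroxyvitamin D3 agonist at 37C.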

Measured: Potency

CC(=O)Nc1cc([As](=O)(O)O)ccc1O
not listed: [19] | [20]
inactive: all other assays above

O=[N+]([O-])c1cccc(O)c1
not listed: [7] | [11] | [16]
inactive: all other assays above

CSc1ccc(C(=O)C(C)(C)N2CCOCC2)cc1
not listed: [7]
inactive: all other assays above

NC(=S)C(N)=S
not listed: [6] | [7] | [11] | [15] | [20]
inactive: all other assays above

ClCC(Cl)Cl
not listed: [7] | [11] | [13] | [14] | [16] | [20]
inactive: all other assays above

Cc1cnc[nH]1
not listed: [6] | [20]
inactive: all other assays above

CC(N)=S
not listed: [7] | [16] | [19]
inactive: all other assays above

CC(C)[N+](=O)[O-]
not listed: [5] | [7]
inactive: all other assays above

N#Cc1ccncc1
not listed: [6] | [11] | [14] | [15] | [16] | [20]
inactive: all other assays above

CCCCOC(=O)[C@@H](C)Oc1ccc(Oc2ccc(C#N)cc2F)cc1
not listed: [5] | [7] | [11] | [13] | [14] | [15] | [16]
inactive: all other assays above

C#CCN1C(=O)COc2cc(F)c(N3C(=O)C4=C(CCCC4)C3=O)cc21
not listed: [5] | [7] | [8] | [14] | [16]
inactive: all other assays above

C[C@]1(O)CC[C@H]2[C@@H]3CCC4=CC(=O)CC[C@]4(C)[C@@]3(F)[C@@H](O)C[C@@]21C
not listed: [6] | [7] | [11] | [13] | [15] | [18] | [20]
inactive: all other assays above

[Cl][Sn]([Cl])([Cl])[Cl]
not listed: [5] | [13] | [14] | [16] | [20]
inactive: all other assays above

COC(=O)C1=CCCN(C)C1
not listed: [5]
inactive: all other assays above

O=P(O)(Oc1ccccc1)Oc1ccccc1
not listed: [7] | [11] | [13] | [18]
inactive: all other assays above

CC(=O)CCc1ccc2c(c1)OCO2
not listed: [5] | [18] | [20]
inactive: all other assays above

C1CCC(C2CCCCC2)CC1
not listed: [5] | [7] | [8] | [11] | [15] | [17]
inactive: all other assays above

COC(=O)C(c1ccccc1)C1CCCCN1 (configuration not stated)
not listed: [7] | [11] | [13] | [16] | [17]
inactive: all other assays above
